Experimental data published in PubChem BioAssay.
Active and inactive are the calls of the source.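 Rule for the calls, unless noted: active = visual image review flags a hit and inhibition of aggregation exceeds 20%; inconclusive = visual hit but inhibition at or below 20%; inactive = no hit on visual image review.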

experiment: inhibitors of TNFa-induced NFkB p65 translocation, primary screen, imaging, HUVEC, MLSMR starter and 10KST1 sets (AID 438;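 active = inhibition above 20% together with a positive visual image hit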;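 note: compound added about 3h40 before a 20 min TNFalpha stimulation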;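 for inhibition: signal is the nuclear over cytoplasmic p65 intensity ratio per well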); conditions: HUVEC TNFa-induced p65 nuclear translocation; cell count: measured here: nuclei count (cytotoxicity indicator), at 2.08 µM; inhibition: at 2 µM, stronger effect = higher value, 0% TNFa-plus-vehicle, 100% no-TNFa wells

Row | Compound | cell count | inhibition
1 | O=C(NC1=NCCS1)c1nc(-c2ccccc2)n(-c2ccccc2)n1 | 495 | 4.7% (inactive)
2 | CN(C)/C=N/c1ncnc2c1cnn2-c1ccc(C(F)(F)F)cn1 | 565 | -0.9% (inactive)
3 | Cc1cc(=O)n(CCO)c(O)c1C#N | 735 | 0.3% (inactive)
4 | CC(=O)c1ccc(OCC(O)CN2CCN(CCO)CC2)cc1 (stereo unspecified) | 605 | -6.1% (inactive)
5 | C=CCNC(=O)CSc1nc2sc(C)c(C)c2c(=O)[nH]1 | 590 | -3.4% (inactive)
6 | O=S(=O)(NCc1cn2ccsc2n1)c1ccc2c(c1)OCCO2 | 600 | 8.2% (inactive)
7 | CC(=O)C(Sc1ncnc2c1nnn2-c1ccc(F)cc1)C(=O)N(C)C (stereo unspecified) | 464 | -2.2% (inactive)
8 | CCOCCc1nnc(NC(=O)c2ccc(OC)c(OC)c2)s1 | 578 | 9.1% (inactive)
9 | CCCCNC(=O)CSc1nc2ccc(N3CCOCC3)cc2c(=O)n1CCc1ccccc1 | 533 | -0.8% (inactive)
10 | CC(=O)c1ccc(OC(=O)c2cccs2)cc1 | 305 | 3.8% (inactive)
11 | Cn1nnnc1SCC(=O)N1CCN(c2cccc(Cl)c2)CC1 | 360 | -2.9% (inactive)
12 | COc1cc(C(c2sc3nc(C)nn3c2O)N2CC(C)CC(C)C2)cc(OC)c1OC (stereo unspecified) | 468 | -3.4% (inactive)
13 | O=C1C2C3C=CC(C3)C2C(=O)N1c1cccc(N2C(=O)C3C4C=CC(C4)C3C2=O)n1 (stereo unspecified) | 227 | 8.4% (inactive)
14 | O=C(Nc1ccc(Cl)cc1C(=O)O)c1ccc2c(c1)C(=O)N(Cc1ccco1)C2=O | 366 | 0.3% (inactive)
15 | COc1cccc(Oc2cnc(N)nc2-c2ccc(OC)cc2O)c1 | 664 | -8.2% (inactive)
16 | CCCC1(C(=O)OC)NC(c2cc(OC)c(OC)c(OC)c2)C2C(=O)N(CC)C(=O)C21 (stereo unspecified) | 582 | 5.5% (inactive)
17 | CCN(Cc1cc2ccccc2[nH]c1=O)S(=O)(=O)c1ccccc1 | 642 | 7.5% (inactive)
18 | CCOC(=O)c1sc2nc(SCC(=O)NCc3ccco3)n(Cc3ccccc3)c(=O)c2c1C | 395 | -1.1% (inactive)
19 | O=C(c1cc2cc(Cl)cc(Cl)c2oc1=O)N1CCOCC1 | 275 | 13.1% (inactive)
20 | Cc1ccc2nc(NCCCN3CCOCC3)c(C=NCCCN3CCOCC3)c(=O)n2c1 | 619 | -9.6% (inactive)

Row | Compound | cell count | inhibition
21 | O=C(NCN1CCCCC1)c1cnccn1 | 604 | -9.2% (inactive)
22 | Cc1ccc(N=Cc2ccc(O)cc2O)cc1F | 334 | -13.8% (inactive)
23 | Cn1c2ccc(F)cc2c2ncn(CCN3CCOCC3)c(=O)c21 | 719 | -8.9% (inactive)
24 | CCOC(=O)c1ccc(NC(=O)CSC2=NC(=O)C(CC)C(=O)N2)cc1 (stereo unspecified) | 534 | -20.1% (inactive)
25 | N#CCCn1ccc(NC(=O)c2ccc(Cl)cc2)n1 | 444 | -6.3% (inactive)
26 | CCN(CC)Cc1c(C(=O)OC)nnn1-c1nonc1N | 476 | -0.2% (inactive)
27 | CCN1CCN(Cc2nc3c(c(=O)n(C)c(=O)n3C)n2CC(=O)c2ccccc2)CC1 | 465 | -1.8% (inactive)
28 | CC(=O)N(C)C1(c2nnnn2CCOC(=O)Nc2ccc(Cl)cc2)CCCCC1 | 498 | 4.3% (inactive)
29 | COCCn1nnnc1CN(Cc1cccnc1)Cc1cc2cc(OC)ccc2[nH]c1=O | 670 | -10.6% (inactive)
30 | CCOc1cccc(-n2nnnc2-c2ccc(OC)cc2)c1 | 208 | 1.2% (inactive)
31 | COc1ccc(N2CCN(C(c3cccs3)c3nnnn3C3CCCC3)CC2)cc1 (stereo unspecified) | 219 | 12.7% (inactive)
32 | CCS(=O)(=O)N1CCCC(C(=O)NCCc2ccc(OC)c(OC)c2)C1 (stereo unspecified) | 709 | -12.8% (inactive)
33 | CC(=O)Nc1ccc(S(=O)(=O)NCC(C)NS(=O)(=O)c2ccc(NC(C)=O)cc2)cc1 (stereo unspecified) | 572 | -9.7% (inactive)
34 | Cc1nc2ncnn2c(N2CCC(C(=O)NC3CCCC3)CC2)c1Cc1ccccc1 | 400 | 2.7% (inactive)
35 | c1ccc(-n2cnc3cc(NCc4ccccn4)ccc32)cc1 | 469 | -5.7% (inactive)
36 | Cc1nn(-c2ccc(F)cc2)c2sc(C(=O)N3CCCCCC3)cc12 | 465 | 2% (inactive)
37 | O=C(Nc1ccccc1-c1ccccc1)NC1CCN(CC(=O)N2CCOCC2)CC1 | 537 | -39.8% (inactive)
38 | Cc1ccccc1-c1nc(CN2CCC(C(=O)NC3CCN(Cc4ccccc4)CC3)CC2)c(C)o1 | 612 | 3.7% (inactive)
39 | Cc1[nH]c(C(=O)N2CCCCC2)c(C)c1C(=O)NC1CCCCC1 | 425 | 0.5% (inactive)

experiment: reduction of polyQ htt aggregates in cells – imaging, exon1htt(103Q)mCFP cells, high-content imaging, primary screen (AID 483); conditions: exon1htt(103Q)mCFP cell line, aggregate imaging, at 2 µM; inhibition of aggregation: stronger effect = higher value; nuclei count: measured here: cell count, toxicity;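 note: compound exposure lasted 3 days before fixation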;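 for nuclei count: percent of the per-plate median nuclei count of sample wells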

Row | Compound | inhibition of aggregation | nuclei count
40 | O=C(NC1=NCCS1)c1nc(-c2ccccc2)n(-c2ccccc2)n1 | 1% (inactive) | 109%
41 | CN(C)/C=N/c1ncnc2c1cnn2-c1ccc(C(F)(F)F)cn1 | -3.8% (inactive) | 110%
42 | Cc1cc(=O)n(CCO)c(O)c1C#N | -6.8% (inactive) | 94%
43 | CC(=O)c1ccc(OCC(O)CN2CCN(CCO)CC2)cc1 (stereo unspecified) | -14.2% (inactive) | 104%
44 | C=CCNC(=O)CSc1nc2sc(C)c(C)c2c(=O)[nH]1 | 13.2% (inactive) | 91.2%
45 | O=S(=O)(NCc1cn2ccsc2n1)c1ccc2c(c1)OCCO2 | -3.9% (inactive) | 71%
46 | CC(=O)C(Sc1ncnc2c1nnn2-c1ccc(F)cc1)C(=O)N(C)C (stereo unspecified) | 2.3% (inactive) | 89.3%
47 | CCOCCc1nnc(NC(=O)c2ccc(OC)c(OC)c2)s1 | -18.6% (inactive) | 97.6%
48 | CCCCNC(=O)CSc1nc2ccc(N3CCOCC3)cc2c(=O)n1CCc1ccccc1 | 28.7% (active) | 48.9%
49 | CC(=O)c1ccc(OC(=O)c2cccs2)cc1 | -6.3% (inactive) | 99.1%
50 | Cn1nnnc1SCC(=O)N1CCN(c2cccc(Cl)c2)CC1 | 10.8% (inactive) | 94.4%
51 | COc1cc(C(c2sc3nc(C)nn3c2O)N2CC(C)CC(C)C2)cc(OC)c1OC (stereo unspecified) | -10.7% (inactive) | 114%
52 | O=C1C2C3C=CC(C3)C2C(=O)N1c1cccc(N2C(=O)C3C4C=CC(C4)C3C2=O)n1 (stereo unspecified) | -5.5% (inactive) | 109%
53 | O=C(Nc1ccc(Cl)cc1C(=O)O)c1ccc2c(c1)C(=O)N(Cc1ccco1)C2=O | -2.8% (inactive) | 105%
54 | COc1cccc(Oc2cnc(N)nc2-c2ccc(OC)cc2O)c1 | 5.1% (inactive) | 112%
55 | CCCC1(C(=O)OC)NC(c2cc(OC)c(OC)c(OC)c2)C2C(=O)N(CC)C(=O)C21 (stereo unspecified) | 8.1% (inactive) | 111%
56 | CCN(Cc1cc2ccccc2[nH]c1=O)S(=O)(=O)c1ccccc1 | 9.9% (inactive) | 104%
57 | CCOC(=O)c1sc2nc(SCC(=O)NCc3ccco3)n(Cc3ccccc3)c(=O)c2c1C | 0.8% (inactive) | 89.7%
58 | O=C(c1cc2cc(Cl)cc(Cl)c2oc1=O)N1CCOCC1 | -12% (inactive) | 87.4%
59 | Cc1ccc2nc(NCCCN3CCOCC3)c(C=NCCCN3CCOCC3)c(=O)n2c1 | -38.5% (inactive) | 10.5%

Row | Compound | inhibition of aggregation | nuclei count
60 | O=C(NCN1CCCCC1)c1cnccn1 | -3.4% (inactive) | 102%
61 | Cc1ccc(N=Cc2ccc(O)cc2O)cc1F | 0.1% (inactive) | 113%
62 | Cn1c2ccc(F)cc2c2ncn(CCN3CCOCC3)c(=O)c21 | -7.4% (inactive) | 81.6%
63 | CCOC(=O)c1ccc(NC(=O)CSC2=NC(=O)C(CC)C(=O)N2)cc1 (stereo unspecified) | -43.6% (inactive) | 83.8%
64 | N#CCCn1ccc(NC(=O)c2ccc(Cl)cc2)n1 | 13.4% (inactive) | 100%
65 | CCN(CC)Cc1c(C(=O)OC)nnn1-c1nonc1N | 13.9% (inactive) | 99.5%
66 | CCN1CCN(Cc2nc3c(c(=O)n(C)c(=O)n3C)n2CC(=O)c2ccccc2)CC1 | -8.6% (inactive) | 89.6%
67 | CC(=O)N(C)C1(c2nnnn2CCOC(=O)Nc2ccc(Cl)cc2)CCCCC1 | 5.4% (inactive) | 107%
68 | COCCn1nnnc1CN(Cc1cccnc1)Cc1cc2cc(OC)ccc2[nH]c1=O | -13.1% (inactive) | 122%
69 | CCOc1cccc(-n2nnnc2-c2ccc(OC)cc2)c1 | -34.6% (inactive) | 3.6%
70 | COc1ccc(N2CCN(C(c3cccs3)c3nnnn3C3CCCC3)CC2)cc1 (stereo unspecified) | 1.6% (inactive) | 104%
71 | CCS(=O)(=O)N1CCCC(C(=O)NCCc2ccc(OC)c(OC)c2)C1 (stereo unspecified) | -9.5% (inactive) | 111%
72 | CC(=O)Nc1ccc(S(=O)(=O)NCC(C)NS(=O)(=O)c2ccc(NC(C)=O)cc2)cc1 (stereo unspecified) | 18.1% (inactive) | 76%
73 | Cc1nc2ncnn2c(N2CCC(C(=O)NC3CCCC3)CC2)c1Cc1ccccc1 | -20.2% (inactive) | 116%
74 | c1ccc(-n2cnc3cc(NCc4ccccn4)ccc32)cc1 | 25.1% (inactive) | 102%
75 | Cc1nn(-c2ccc(F)cc2)c2sc(C(=O)N3CCCCCC3)cc12 | 1.2% (inactive) | 83.1%
76 | O=C(Nc1ccccc1-c1ccccc1)NC1CCN(CC(=O)N2CCOCC2)CC1 | -5% (inactive) | 113%
77 | Cc1ccccc1-c1nc(CN2CCC(C(=O)NC3CCN(Cc4ccccc4)CC3)CC2)c(C)o1 | -89.7% (inactive) | 107%
78 | Cc1[nH]c(C(=O)N2CCCCC2)c(C)c1C(=O)NC1CCCCC1 | 6.3% (inactive) | 97.4%
